A short description of test [1]: Primary qHTS for inhibitors of nuclear receptor binding SET domain protein 2 (NSD2) in an isogenic RCH-ACV NSD2 p.E1099K mutant (9B) (AID 1645876; also: nearly all actives have a fitted effect of over 70% in size; also: potency is read from the fitted curve at half-maximal effect; as to activity change, negative = viability loss: % is scaled to controls: 0 for no effect and ±100 for the full control effect). (In general: Quantitative high-throughput screening tests each substance at several concentrations.)
Test [2] is described as follows: Primary qHTS for inhibitors of nuclear receptor binding SET domain protein 2 (NSD2) in an RCH-ACV wild type WT cells (2C) (AID 1645877). Also: nearly all actives have a fitted effect of over 70% in size. Also: potency is read from the fitted curve at half-maximal effect. As to activity change, negative = cell killing: % is scaled to controls: 0 for no effect and ±100 for the full control effect.
Test [3] addresses Rap guanine nucleotide exchange factor 3 (Homo sapiens) (UniProt O95398). In words: Confirmatory qHTS for antagonist of cAMP-regulated guanine nucleotide exchange factor 3 (EPAC1) (AID 1645880).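 Also: plate controls were DMSO only for no effect and full effect of the ATA control for full effect; nearly all actives have a fitted effect of over 55% in size.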 In short, it runs like this:
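Released BODIPY-GDP fluoresces less than Rap1-bound BODIPY-GDP; the signal is followed at 480/540 nm at 5-min intervals over 30 min, after 5 min at room temperature. Reactions contain 100 nM EPAC1, 250 nM RAP1B-BODIPY-GDP and 50 uM GDP; results are normalized to ATA and DMSO.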

For test [4] the target is unchanged. In words: Confirmatory qHTS for agonist of cAMP-regulated guanine nucleotide exchange factor 3 (EPAC1) (AID 1645881).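 Also: EPAC1 catalysed release of BODIPY-GDP from Rap1B seen as fluorescence loss; 100% = effect of cAMP agonist control; nearly all actives have a fitted effect of over 75% in size.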
In test [5] the target is Rap guanine nucleotide exchange factor 4 (Homo sapiens) (UniProt Q8WZA2). In words: Confirmatory qHTS for agonist of cAMP-regulated guanine nucleotide exchange factor 4 (EPAC2) (AID 1645884).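 Also: nucleotide exchange releases bodipy-GDP from Rap1 and this lowers its fluorescence; % is scaled to controls: 0 for no effect and ±100 for the full control effect; nearly all actives have a fitted effect of over 65% in size.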
Test [6] has the same target. In words: Confirmatory qHTS for antagonist of cAMP-regulated guanine nucleotide exchange factor 4 (EPAC2) (AID 1645885). Also: nearly all actives have a fitted effect of over 25% in size. Also: potency is read from the fitted curve at half-maximal effect.
Test [7] is described as follows: NCATS anti-infectives library activity on HEK293 viability as a counter-qHTS vs the C. elegans viability qHTS (AID 1745854).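 Also: HEK293 cells exposed to compounds for 24 hr before the viability read; % is scaled to controls: 0 for no effect and ±100 for the full control effect.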 The essentials:
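Counter-screen for cytotoxicity: HEK293, 24 hr, 37C, compounds up to 41.7 uM final (a dilution series, 1:5). Readout CellTiter-Glo luminescence, 10 min RT. Digitonin control, 83.3 uM final.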

For test [8], the target named is Phospholipid hydroperoxide glutathione peroxidase GPX4 (Homo sapiens) (UniProt P36969). In words: Primary qHTS Assay for Inhibitors of Recombinant Selenoprotein Glutathione Peroxidase 4 (GPX4) (AID 1845192). Also: nearly all actives have a fitted effect of over 65% in size. In short, it runs like this:
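qHTS, GR-coupled: GPX4 200 nM + cpd 30 min RT → GSH 1 mM, NADPH 0.5 mM, GR 100 nM → CHP 0.5 mM start; fluor 340/450 at t0 and t15 min; no-enzyme wells as control.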

Where “and” joins values, the source holds several entries; their conditions need not be identical. Equal values may be shown once. Inconclusive results are not listed. Some structures have more than one record in an assay (separate samples or runs), and their calls can disagree. Calls of active or inactive are those of the source. Calls follow the shape of the dose curve; as a rule, active = well fitted curve in the direction sought with a large enough effect; inconclusive = small, poorly fitted or top-dose-only effect, or another doubt; inactive = no such curve, though single readings can be large; an effect the other way counts as inactive or inconclusive.

Rap guanine nucleotide exchange factor 4 (Homo sapiens), sequence (Q8WZA2 whole entry, looked up): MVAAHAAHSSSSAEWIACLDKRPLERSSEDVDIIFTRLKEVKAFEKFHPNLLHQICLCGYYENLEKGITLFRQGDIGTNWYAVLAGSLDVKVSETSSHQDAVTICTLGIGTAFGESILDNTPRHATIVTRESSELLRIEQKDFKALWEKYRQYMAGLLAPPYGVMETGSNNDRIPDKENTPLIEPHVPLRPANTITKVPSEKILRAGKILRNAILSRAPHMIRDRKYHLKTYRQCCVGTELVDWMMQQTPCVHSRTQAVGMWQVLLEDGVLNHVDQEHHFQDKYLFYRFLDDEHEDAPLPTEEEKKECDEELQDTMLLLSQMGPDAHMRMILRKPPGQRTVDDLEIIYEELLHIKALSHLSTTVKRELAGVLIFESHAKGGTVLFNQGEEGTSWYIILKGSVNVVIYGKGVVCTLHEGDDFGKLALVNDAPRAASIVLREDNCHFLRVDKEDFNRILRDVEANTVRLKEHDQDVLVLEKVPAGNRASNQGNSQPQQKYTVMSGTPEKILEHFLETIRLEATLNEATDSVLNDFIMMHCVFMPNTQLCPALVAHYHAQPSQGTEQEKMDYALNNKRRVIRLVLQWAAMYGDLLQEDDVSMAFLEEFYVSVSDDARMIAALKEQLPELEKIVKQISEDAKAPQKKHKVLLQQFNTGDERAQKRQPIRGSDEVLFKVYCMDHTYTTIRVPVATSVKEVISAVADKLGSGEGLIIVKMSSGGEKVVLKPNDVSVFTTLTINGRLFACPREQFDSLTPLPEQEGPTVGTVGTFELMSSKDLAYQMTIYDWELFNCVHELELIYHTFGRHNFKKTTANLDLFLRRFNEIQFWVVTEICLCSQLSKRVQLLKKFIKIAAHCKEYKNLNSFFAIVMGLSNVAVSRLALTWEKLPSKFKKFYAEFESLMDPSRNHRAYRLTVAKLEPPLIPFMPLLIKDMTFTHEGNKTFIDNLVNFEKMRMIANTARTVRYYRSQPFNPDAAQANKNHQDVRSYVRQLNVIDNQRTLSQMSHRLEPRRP
Rap guanine nucleotide exchange factor 3 (Homo sapiens), sequence (O95398 whole entry, looked up): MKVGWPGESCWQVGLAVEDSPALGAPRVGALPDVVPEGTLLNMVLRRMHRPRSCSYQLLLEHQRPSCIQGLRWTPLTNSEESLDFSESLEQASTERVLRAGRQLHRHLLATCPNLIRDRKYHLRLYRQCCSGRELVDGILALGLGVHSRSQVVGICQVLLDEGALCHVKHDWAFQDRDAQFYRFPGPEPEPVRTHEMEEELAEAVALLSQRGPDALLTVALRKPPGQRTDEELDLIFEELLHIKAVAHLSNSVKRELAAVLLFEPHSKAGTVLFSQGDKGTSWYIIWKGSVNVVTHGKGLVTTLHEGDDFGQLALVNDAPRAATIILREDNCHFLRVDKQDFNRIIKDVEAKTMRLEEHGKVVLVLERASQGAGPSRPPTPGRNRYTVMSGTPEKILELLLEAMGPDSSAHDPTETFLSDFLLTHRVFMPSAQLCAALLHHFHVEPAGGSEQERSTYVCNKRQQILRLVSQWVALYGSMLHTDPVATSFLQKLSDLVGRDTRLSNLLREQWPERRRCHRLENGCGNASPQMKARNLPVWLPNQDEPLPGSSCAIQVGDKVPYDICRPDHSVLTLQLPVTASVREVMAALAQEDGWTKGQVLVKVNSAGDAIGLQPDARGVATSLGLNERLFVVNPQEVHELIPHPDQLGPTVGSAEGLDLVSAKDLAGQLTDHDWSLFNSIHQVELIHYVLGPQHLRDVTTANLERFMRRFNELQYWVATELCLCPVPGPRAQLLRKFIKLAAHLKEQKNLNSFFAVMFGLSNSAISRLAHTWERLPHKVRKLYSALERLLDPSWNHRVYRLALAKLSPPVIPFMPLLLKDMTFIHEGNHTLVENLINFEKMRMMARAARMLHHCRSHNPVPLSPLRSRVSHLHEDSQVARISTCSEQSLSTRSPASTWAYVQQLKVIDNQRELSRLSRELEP
Phospholipid hydroperoxide glutathione peroxidase GPX4 (Homo sapiens), sequence (P36969 whole entry, looked up): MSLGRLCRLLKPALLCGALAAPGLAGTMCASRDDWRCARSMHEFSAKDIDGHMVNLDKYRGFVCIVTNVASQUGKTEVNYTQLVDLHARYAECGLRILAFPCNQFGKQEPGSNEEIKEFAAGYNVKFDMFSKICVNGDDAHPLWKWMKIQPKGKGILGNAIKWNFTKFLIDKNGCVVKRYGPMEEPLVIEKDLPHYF

As to `CCCCOC(=O)CC(CC(=O)OCCCC)(OC(C)=O)C(=O)OCCCC`, the Potency result in test [1] was “inactive”.

As to `CCN(CC)CCOc1ccc2c(c1)C(=O)c1cc(OCCN(CC)CC)ccc1-2`, the Potency in test [1] and in test [2] was 9.44 µM (active) throughout.

For `OC(C#CCN1CCCC1)(c1ccccc1)c1ccccc1`, the Potency result in test [1] and in test [2] was “inactive” throughout.

Consider `C=C[C@@]1(C)CC(=O)[C@]2(O)[C@@]3(C)[C@@H](O)CCC(C)(C)[C@@H]3[C@H](O)[C@H](OC(C)=O)[C@@]2(C)O1`, for which the Potency in test [1] is 0.841 µM (active).

As for `O=C(CN1CCN(Cc2ccc3c(c2)OCO3)CC1)N1c2ccccc2Sc2ccccc21`, the Potency entry in test [1] was “inactive”.

For the compound `O=C(Oc1cccc2cccnc12)c1ccccc1`, the Potency result in test [1] and in test [2] was “inactive” in each case.

With `O=C(O)C(Cc1cc(I)c(O)c(I)c1)c1ccccc1` (stereo not drawn), the Potency result in test [1] was “inactive”.

For `Cc1cc2c(OCC(CNC(C)(C)C)OC(=O)c3ccccc3)cccc2[nH]1` (stereo not drawn), the Potency entry in test [1] and in test [2] was “inactive” throughout.

For `Cc1ccccc1OCC(O)CO` (stereo not drawn), the Potency result in test [1] and in test [2] was “inactive” throughout.

`OCc1ccccn1`: the Potency entry in test [1] and in test [2] was “inactive” in each case.

For `O=[N+]([O-])c1cccc(S(=O)(=O)NCCNS(=O)(=O)c2cccc([N+](=O)[O-])c2)c1`, the Potency result in test [1] and in test [2] was “inactive” each time.

Regarding `NC(=S)N/N=C/c1cccnc1`, the Potency result in test [1] and in test [2] was “inactive” in each case.

`CCCCNC(=O)NS(=O)(=O)c1ccc(N)cc1`: the Potency entry in test [1] and in test [2] was “inactive” in each case.

For the compound `CCC(C(=O)OCCOCCN(CC)CC)c1ccccc1` (stereo not drawn), the Potency entry in test [1] was “inactive”.

Take `Cc1cccc(C)c1NC(=O)CN1CCCC1`: the Potency result in test [1] and in test [2] was “inactive” each time.

On to `NC(N)=NN=C(/C=C/c1ccc([N+](=O)[O-])o1)/C=C/c1ccc([N+](=O)[O-])o1`, for which the Potency in test [1] is 0.668 µM (active).

As to `Cc1cccc(C)c1NC(=O)CN1CCCCCC1`, the Potency entry in test [1] and in test [2] was “inactive” in each case.

With `N#CCC(=O)NN`, the Potency entry in test [1] was “inactive”.

Regarding `COc1cc([C@H]2Oc3cc([C@H]4Oc5cc(O)cc(O)c5C(=O)[C@@H]4O)ccc3O[C@@H]2CO)ccc1O`, the Potency result in test [1] is “inactive”. Also, the Potency entry in test [2] was “inactive and 23.5 µM (active)”.

In the case of `Oc1ccccc1C=NCc1ccccc1`, the Potency entry in test [1] and in test [2] was “inactive” each time.

Consider `CCNC(=O)NCc1cccc(Cl)c1`, for which, in test [1], the Potency result was “inactive”.

For the compound `COc1ccc2c(c1)c1c3n2CCN(C)C3=NCC1`, the Potency result in test [1] was “inactive”.

In the case of `Cc1cn([C@H]2C[C@H](F)[C@@H](CO)O2)c(=O)[nH]c1=O`, the Potency entry in test [1] was “inactive”.

Turning to `CC(=O)NCCCCCC(=O)O`, the Potency result in test [1] and in test [2] was “inactive” each time.

With `C[C@@H](O)[C@H]1C(=O)N2C(C(=O)O)=C([C@H]3CCCO3)S[C@H]12`, the Potency entry in test [1] and in test [2] was “inactive” in each case.

Consider `C/C=C/C=N/NC(=O)c1ccncc1`, for which the Potency entry in test [1] is “inactive”.

Consider `CCCCCCCCOc1ccc(C(=O)c2ccccc2)c(O)c1`, for which, in test [1], the Potency result is “inactive”.

Take `COc1ccc(/C=N/NC(=O)c2ccncc2)cc1OC`: the Potency entry in test [1] and in test [2] was “inactive” in each case.

For the compound `COc1ccccc1N1CCN(CCCCNC(=O)c2ccc(-c3ccc(C(C)=O)cc3)cc2)CC1`, the Potency result in test [1] was “inactive”.

As to `CN(C)CCC[C@@]1(c2ccc(F)cc2)OCc2cc(C#N)ccc21`, in test [1], the Potency result was “inactive”.

`CC1=C(C(=O)O)N2C(=O)[C@@H](NC(=O)[C@H](N)c3ccccc3)[C@H]2SC1`: the Potency entry in test [1] and in test [2] was “inactive” each time.

Take `Cc1ncc(CO)c(C=O)c1O`: the Potency entry in test [1] was “inactive”.

As for `Cc1ccc2c(Br)cc(Br)c(O)c2n1`, in test [1], the Potency is 7.5 µM (active).

Turning to `CCCCCCCC/C=C\CCCCCCCCN`, in test [1], the Potency entry was “inactive”.

With `O=C1C(O)=C(O)C(=O)C(O)=C1O`, the Potency result in test [1] and in test [2] was “inactive” each time.

In the case of `N=C(N)N1CCc2ccccc2C1`, the activity change, negative = viability loss in test [1] was -4.68% [at 4.96 µM] (inactive). The activity change, negative = cell killing in test [2] was -10.2% [at 4.96 µM] (inactive).

Turning to `O=C(O)Cc1csc(-c2ccc(Cl)cc2)n1`, the Potency result in test [1] and in test [2] was “inactive” throughout.

Consider `CCOC(=O)C(C#N)=C(c1ccccc1)c1ccccc1`, for which the Potency result in test [1], in test [2] and in test [3] was “inactive” throughout. Further, the outcome in test [4] and in test [5] was inactive. In test [6], the Potency was 49.4 µM (active).

With `O=C(N/N=C/c1ccc([N+](=O)[O-])o1)c1ccc(O)cc1`, the Potency was 5.96 µM (active) in test [1] and 8.41 µM (active) in test [2].

On to `CCN(CC)CCNc1ccc(CO)c2sc3ccccc3c(=O)c12`, for which the results for the Potency in test [1] and in test [2] were 2.66 µM (active) and 1.33 µM (active), respectively. For the same compound, in test [7], the call was inactive.

Consider `NC(=O)n1c(O)c(C(=O)c2cccs2)c2cc(Cl)ccc21`, for which the Potency entry in test [1] and in test [2] was “inactive” in each case.

Consider `CC(C)Cn1cnc2c1c(=O)n(C)c(=O)n2C`, for which the Potency entry in test [1] and in test [2] was “inactive” in each case.

Turning to `CC(=O)Nc1ncc([N+](=O)[O-])s1`, the Potency result in test [1] and in test [2] was “inactive” in each case.

Turning to `CC(=O)Nc1ccc(OCC(O)CNC(C)C)cc1` (stereo not drawn), the Potency entry in test [1] and in test [2] was “inactive” in each case.

Consider `OC[C@H]1O[C@@H]2O[C@H]3[C@H](O)[C@@H](O)[C@@H](O[C@H]4[C@H](O)[C@@H](O)[C@@H](O[C@H]5[C@H](O)[C@@H](O)[C@@H](O[C@H]6[C@H](O)[C@@H](O)[C@@H](O[C@H]7[C@H](O)[C@@H](O)[C@@H](O[C@H]8[C@H](O)[C@@H](O)[C@@H](O[C@H]1[C@H](O)[C@H]2O)O[C@@H]8CO)O[C@@H]7CO)O[C@@H]6CO)O[C@@H]5CO)O[C@@H]4CO)O[C@@H]3CO`, for which the Potency entry in test [1] and in test [2] was “inactive” each time.

Regarding `CC(C)CCCC(C)N` (stereo not drawn), the Potency result in test [1] and in test [2] was “inactive” each time.

Take `CC(=O)NO`: the Potency entry in test [1] and in test [2] was “inactive” each time.

In the case of `CCCN(CCC)S(=O)(=O)c1ccc(C(=O)O)cc1`, the Potency result in test [1], in test [2] and in test [8] was “inactive” in each case. In addition, the outcome in test [7] was inactive.

As for `CC(=O)Oc1ccc(C)cc1`, the Potency entry in test [1] and in test [2] was “inactive” each time.

`COP(=O)(OC)OC(c1ccc(Cl)cc1)P(=O)(OC)OC` (stereo not drawn): the Potency entry in test [1] and in test [2] was “inactive” in each case.

With `Nc1ccc(S(=O)(=O)NCc2ccccc2)cc1`, the Potency result in test [1] and in test [2] was “inactive” each time.

For the compound `Cc1cc(-c2ccccc2)nnc1NCCN1CCOCC1`, the Potency entry in test [1] and in test [2] was “inactive” throughout.

As for `CN1CCN(CCC(=O)N2c3ccccc3Sc3ccc(C(F)(F)F)cc32)CC1`, the Potency in test [1] was 15 µM (active); in test [2], 23.7 µM (active).

As for `CC[C@H](c1ccc(O)cc1)[C@@H](CC)c1ccc(O)cc1`, the Potency in test [1] is 11.9 µM (active); in test [2], 8.41 µM (active).

As for `CCCCCCCCCCCCCCC[C@H](O)[C@@H](N)CO`, the Potency in test [1] was 4.73 µM (active); in test [2] it was 5.96 µM (active).

As for `COc1ccc(CCN(C)CCCN2CCc3cc(OC)c(OC)cc3CC2=O)cc1OC`, the Potency entry in test [1] and in test [2] was “inactive” in each case.

Take `Cl/C(=C\n1cncn1)c1ccc(Cl)cc1Cl`: the Potency result in test [1], in test [2], in test [3] and in test [6] was “inactive” in each case. Moreover, the compound was called inactive in test [4] and in test [5].

Source of the values: PubChem BioAssay (NCATS).
